Experimental data taken from PubChem BioAssay (NCI).
About 79,000 compounds went through this panel and 15% of them were active in at least one assay; those are over-represented in the sample as a whole. Active and inactive are the calls of the source. Cut-off read from the data, not from the text of the source: active = growth inhibition above about 70%; inactive = the rest.

Tests used:
[1] = NCI Yeast Anticancer Drug Screen. Data for the rad50 strain (AID 155);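 note: 0% = growth of vehicle-only cultures of the same strain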; details: S. cerevisiae rad50 strain growth inhibition, stronger effect = higher value
Summary of the method: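 Relative growth inhibition (compound vs vehicle) was measured in yeast with a defined repair-gene alteration.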

[2] = NCI Yeast Anticancer Drug Screen. Data for the mec2-1 strain (AID 157); details: S. cerevisiae mec2-1 strain, stronger effect = higher value
Summary of the method: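 Mutant yeast (mec2-1) grown with compound; growth inhibition relative to vehicle control reported.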

[3] = NCI Yeast Anticancer Drug Screen. Data for the sgs1 mgt1 strain (AID 161);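 note: 0% = growth of cultures given vehicle only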; details: S. cerevisiae sgs1 mgt1 strain, stronger effect = higher value
Summary of the method: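 Percent growth inhibition was derived by comparing compound-exposed mutant yeast with vehicle-exposed cultures. The strain carries alterations in DNA damage repair.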

[4] = NCI Yeast Anticancer Drug Screen. Data for the cln2 rad14 strain (AID 165);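 note: 0% = growth equal to vehicle treated cultures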; details: S. cerevisiae cln2 rad14 strain, stronger effect = higher value
Summary of the method: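 Readout is yeast growth inhibition versus vehicle-treated controls, using a strain with cln2 and rad14 alterations exposed to compound.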

[5] = NCI Yeast Anticancer Drug Screen. Data for the bub3 strain (AID 167); details: S. cerevisiae bub3 mutant strain, stronger effect = higher value
Summary of the method: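 Screening used yeast with an engineered genetic alteration affecting cell cycle control. Compound-exposed cultures were compared with vehicle cultures, and reduced growth was taken as inhibition.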

[6] = NCI Yeast Anticancer Drug Screen. Data for the mlh1 rad18 strain (AID 175); details: S. cerevisiae mlh1 rad18 strain growth inhibition, stronger effect = higher value
Summary of the method: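 Genetically defined yeast (DNA repair-deficient) exposed to compounds; growth inhibition determined relative to vehicle.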

[7] = at 5.0 µM (retest, dose inferred, filed as 0.5)
[8] = at 50.0 µM (retest, dose inferred, filed as 5.0)

Measured: growth inhibition

CCc1ccc2c(c1)CCCC2(C)C
inactive: [1]; at 50.0 µM unless noted -2.5% | [2]; at 50.0 µM unless noted -10.2% | [3]; at 50.0 µM unless noted 2.25% | [4]; at 50.0 µM unless noted -8.3% | [5]; at 50.0 µM unless noted 0.3%

N#CC(C#N)N=Nc1ccc(Cl)cc1
inactive: [1]; [7] 26% | [2]; [7] 18% | [3]; [7] 24% | [4]; [7] 1% | [5]; [7] 9% | [6]; [7] -1%
active: [1]; [8] 83% | [2]; [8] 73% | [3]; [8] 93% | [4]; [8] 73% | [5]; [8] 72% | [6]; [8] 87%

O=C(Cc1ccccc1)c1ccc(O)c(Cl)c1
inactive: [1]; [7] 20% | [2]; [7] 2% | [3]; [7] 18% | [4]; [7] 12% | [5]; [7] 7% | [6]; [7] -11%
active: [1]; [8] 99% | [2]; [8] 99% | [3]; [8] 99% | [4]; [8] 96% | [5]; [8] 99% | [6]; [8] 97%

CC(=O)OC(C(N)=O)c1ccccc1 (configuration not stated)
inactive: [1]; at 50.0 µM unless noted -0.7% | [2]; at 50.0 µM unless noted -0.7% | [3]; at 50.0 µM unless noted -3.3% | [4]; at 50.0 µM unless noted -9.7% | [5]; at 50.0 µM unless noted 3.45%

COC1=C2CC(C)CC(OC)C(O)C(C)/C=C(\C)C(OC(N)=O)C(OC)/C=C\C=C(/C)C(=O)NC(=C(/C=N/N3CCCCC3)C1=O)C2=O (configuration not stated)
inactive: [1]; at 50.0 µM unless noted 17.4% | [2]; at 50.0 µM unless noted 10.3% | [3]; at 50.0 µM unless noted -13.9% | [4]; at 50.0 µM unless noted -15.7% | [5]; at 50.0 µM unless noted -12.8%

CC(=O)c1ccc([N+](=O)[O-])[nH]1
inactive: [1]; at 50.0 µM unless noted -16.4% | [2]; at 50.0 µM unless noted 23.1% | [3]; at 50.0 µM unless noted -32.9% | [4]; at 50.0 µM unless noted -3.8% | [5]; at 50.0 µM unless noted -3.95%

CCc1nc(Cl)nc(Cl)c1Cl
inactive: [1]; at 50.0 µM unless noted -9.1% | [2]; at 50.0 µM unless noted -17.1% | [3]; at 50.0 µM unless noted -18.2% | [4]; at 50.0 µM unless noted 0.2% | [5]; at 50.0 µM unless noted -8.5%

CCCCCCCCCC(=O)Oc1cccc2c1CC(C[Se]c1ccccc1)C(=O)O2 (configuration not stated)
inactive: [1]; at 50.0 µM unless noted 2.1% | [2]; at 50.0 µM unless noted -0.3% | [3]; at 50.0 µM unless noted -0.85% | [4]; at 50.0 µM unless noted -3.05% | [5]; at 50.0 µM unless noted -2.05%

CN(C)C1=C(Cl)C(=O)C(=O)c2cccnc21
inactive: [1]; at 50.0 µM unless noted 32.3% | [2]; at 50.0 µM unless noted -2.9% | [3]; at 50.0 µM unless noted 21.4% | [4]; at 50.0 µM unless noted 5.2% | [5]; at 50.0 µM unless noted -16.4%

CCC/C(=N\NC(=S)N1CCN(c2ccccn2)CC1)c1ccccn1
inactive: [5]; at 50.0 µM unless noted 20.9%
active: [1]; at 50.0 µM unless noted 87.3% | [2]; at 50.0 µM unless noted 90.3% | [3]; at 50.0 µM unless noted 88.8% | [4]; at 50.0 µM unless noted 80.5%

COc1ccc(Nc2ccc3ccccc3c2)cc1
inactive: [1]; [7] 6% | [1]; [8] 0% | [2]; [7] -2% | [2]; [8] -1% | [3]; [7] -66% | [3]; [8] 50% | [4]; [7] -4% | [4]; [8] -17% | [5]; [7] 3% | [6]; [7] -31% | [6]; [8] -7%
active: [5]; [8] 72%

CN(C)c1ccc(/C=C\C(=O)c2ccccc2)cc1
active: [3]; [8] 75% | [5]; [8] 77%
inactive: [1]; [7] 7% | [1]; [8] 57% | [2]; [7] 1% | [2]; [8] 28% | [3]; [7] 6% | [4]; [7] 13% | [4]; [8] 15% | [5]; [7] 8% | [6]; [7] 32% | [6]; [8] 53%

C=C1COC(O)(C2OCOC(C3CC(=O)NC(=O)C3)C2O)C1C (configuration not stated)
active: [1]; at 50.0 µM unless noted 88% | [2]; at 50.0 µM unless noted 91.2% | [3]; at 50.0 µM unless noted 91.5% | [4]; at 50.0 µM unless noted 89.8% | [5]; at 50.0 µM unless noted 89.2%

COC(=O)c1ccc(COC(=O)N2C=CCC2C(=O)O)cc1 (configuration not stated)
inactive: [1]; at 50.0 µM unless noted 20.2% | [2]; at 50.0 µM unless noted -19.6% | [3]; at 50.0 µM unless noted 13.4% | [4]; at 50.0 µM unless noted 11.7% | [5]; at 50.0 µM unless noted 4%

COC(=O)N/N=C(/CCCC(=O)Nc1cccc([N+](=O)[O-])c1)C(C#N)c1ccc(CC#N)cc1 (configuration not stated)
inactive: [1]; at 50.0 µM unless noted -3.55% | [2]; at 50.0 µM unless noted -0.1% | [3]; at 50.0 µM unless noted -13.6% | [4]; at 50.0 µM unless noted 1.8% | [5]; at 50.0 µM unless noted 6.65%

O=C(NCCS)C(=O)NCCS
inactive: [1]; at 50.0 µM unless noted -1.55% | [2]; at 50.0 µM unless noted 7.9% | [3]; at 50.0 µM unless noted 3.65% | [4]; at 50.0 µM unless noted 9.7% | [5]; at 50.0 µM unless noted -12.7%

COc1ccc(/C=N\NC(=O)c2cnccn2)cc1
inactive: [1]; at 50.0 µM unless noted 9.15% | [2]; at 50.0 µM unless noted 10.8% | [3]; at 50.0 µM unless noted 5.35% | [4]; at 50.0 µM unless noted 1.4% | [5]; at 50.0 µM unless noted 15.7%

CC(C)NC(=O)N/C=C(\C#N)C(N)=O
active: [1]; [8] 70%
inactive: [1]; [7] 4% | [2]; [7] -1% | [2]; [8] 21% | [3]; [7] 4% | [3]; [8] 63% | [4]; [7] 2% | [4]; [8] 1% | [5]; [7] -3% | [5]; [8] 20% | [6]; [7] -39% | [6]; [8] 16%

CC(=O)OC(C)C(=O)NCC(C)O (configuration not stated)
inactive: [1]; [7] -1% | [1]; [8] 3% | [2]; [7] -2% | [2]; [8] 0% | [3]; [7] -2% | [3]; [8] 9% | [4]; [7] -1% | [4]; [8] -7% | [5]; [7] 5% | [5]; [8] 7% | [6]; [7] -33% | [6]; [8] 20%
